Hits are enriched below; roughly 1.1% of the tested compounds scored in any of these assays.
ERK EGF inh = inhibitors of EGF-stimulated ERK signaling pathway; AID 1454; HEK293-V1b, EGF-stimulated phospho-ERK AlphaScreen; Potency, µM (doses to about 11.5 µM), inactives show at the top dose activity change, negative = inhibition, usual class: inhibitors; 130,000 compounds, 0.41% hits;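 also: plate controls were stimulated vehicle wells for no effect and unstimulated vehicle basal for full effect; nearly all actives have a fitted effect of over 55% in size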
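V1b-HEK293, 1% FBS o/n; cpd 30 min 37C; EGF 25 nM final, 5 min; lyse 10 min; AlphaScreen beads 5 h RT. Normalized DMSO basal vs EGF max; Hill AC50.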
KinaseGlo FLuc = counter-screen: inhibitors of Kinase-Glo firefly luciferase; Q27757; 200,000 compounds, 0.28% hits; Kinase-Glo luciferase, ATP luminescence, 8 min; AID 1379; Potency, µM (highest dose often 38.3 µM), for the others: top-dose activity change, negative = inhibition, actives largely listed as inhibitors; also: nearly all actives have a fitted effect of over 60% in size
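Compounds were added to a substrate mix at pH 7.2 (50 mM imidazole, 10 uM ATP, within the enzyme's linear range), followed by Kinase-Glo detection reagent; luminescence was measured after 8 minutes at ambient temperature.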
IMPase Li inh = IMPase inhibition in cells with lithium potentiation; AID 1457; CHO-M1 cells, IP1 TR-FRET (IP-One), carbachol + lithium; 210,000 compounds, 0.35% hits; Potency, µM (series often up to 59.4 µM), without a hit: at the top dose activity, negative = IMPase inhibition, hits mostly inhibitors;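 also: IP1 builds up when IMPase is blocked and the TR-FRET signal falls; plate controls were basal vehicle for no effect and high inhibitor control for full effect; nearly all actives have a fitted effect of over 50% in size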
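Readout is a homogeneous TR-FRET IP1 immunoassay (Ex 320, Em 665 and 620), where raised cytosolic IP1 lowers signal. Cells were CHO-M1 treated 30 min at 37C with test compounds plus a little lithium; AC50 values came from Hill-equation fitting.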
NPSR antag = antagonists of human neuropeptide S receptor cAMP signaling; Q6W5P4; CHO-NPSR cells, cAMP TR-FRET, antagonist mode; Potency, µM (top dose mostly 38.3 µM), inactives show at the top dose activity change, negative = inhibition, most hits filed as inhibitors; 220,000 compounds, 1% hits; also: nearly all actives have a fitted effect of over 50% in size
Target sequence (Q6W5P4 whole entry, looked up): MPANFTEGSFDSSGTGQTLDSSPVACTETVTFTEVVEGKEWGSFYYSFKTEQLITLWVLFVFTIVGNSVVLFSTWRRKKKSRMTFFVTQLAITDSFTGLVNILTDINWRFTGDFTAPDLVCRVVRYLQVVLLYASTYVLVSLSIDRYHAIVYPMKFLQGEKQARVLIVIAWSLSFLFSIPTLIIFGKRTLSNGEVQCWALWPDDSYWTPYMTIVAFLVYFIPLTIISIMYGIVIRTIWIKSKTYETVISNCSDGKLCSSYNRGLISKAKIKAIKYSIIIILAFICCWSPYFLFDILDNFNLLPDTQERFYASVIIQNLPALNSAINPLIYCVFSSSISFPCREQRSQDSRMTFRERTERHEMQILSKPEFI
* marks the source's active call; other numbers are inactive results; ? = inconclusive; . = not tested or not shown; [ ] = dose if it differs, or a comment. Calls follow the shape of the dose curve; as a rule, active = well fitted curve in the direction sought with a large enough effect; inconclusive = small, poorly fitted or top-dose-only effect, or another doubt; inactive = no such curve, though single readings can be large; an effect the other way counts as inactive or inconclusive. Unless noted, % is scaled to controls: 0 for no effect and ±100 for the full control effect; potency is read from the fitted curve at half-maximal effect.

SMILES	ERK EGF inh	KinaseGlo FLuc	IMPase Li inh	NPSR antag
CCOc1ccc2c(ccc(/C=C\c3cc(C)c4cccnc4c3O)[n+]2C)c1	.	-6%[7.66 µM]	4%	.
O=C(Nc1nc(-c2ccccc2)c(C(=O)c2ccccc2)s1)c1ccc(S(=O)(=O)N2CCCC2)cc1	1%	-1%	-10%	6.3µM*
CCc1nnc(NC(=O)c2ccc3ccccc3n2)s1	21%	?	28%	-44%
COc1ccc(OC)c(/C=C/C(=O)NC2=NCCS2)c1	26%	-7%	11µM*	-6%
C=CC1=C(C)C2=Cc3c(C=C)c(C)c4[n]3[Sn+2][n]3c(c(C)c(CCC(=O)O)c3=CC3=NC(=C4)C(C)=C3CCC(=O)O)=CC1=N2	-10%	-28%	16%	.
O=C(CSc1ncnc2c1oc1ccccc12)NCc1ccc(F)cc1	.	2%	25µM*	?
O=C(O)/C=C\C(=O)N1Cc2cc3ccccc3nc2C1	.	-4%[7.66 µM]	0%	.
CCc1ccc(/C=C2\Oc3cc(OS(C)(=O)=O)ccc3C2=O)cc1	4%	-2%	-3%	-16%
COc1ccc(C2/C=C\[C@H](O[Si](C)(C)C(C)(C)C)[C@H](C(C)C)CC(=O)N2Cc2ccccc2)cc1 (some centres undefined)	.	-1%[39.9 µM]	-5%	.
CC(C)(C)C(=O)[C@H](C(c1ccccc1)N1CCOCC1)N1CCOCC1 (some centres undefined)	.	-6%[7.66 µM]	8%	.
CCOC(=O)c1sc(=NC(=O)c2ccc(S(=O)(=O)N3CC(C)OC(C)C3)cc2)n(C)c1C (centres undefined)	.	.	.	10µM*
O=C(/C=C/c1ccc2c(c1)OCO2)c1ccccn1	?	.	.	-13%
O=c1c(Cl)c(Cl)cnn1Cc1ccccc1Cl	9%	-4%	3%	6.3µM*
CCOc1ccc(C(=O)Nc2cc(C)c3c(=O)oc4ccccc4c3n2)cc1	.	2%	13µM*	?
O=C(NCc1ccccc1)c1ccc(Cc2nc3ccccc3[nH]2)cc1	.	-2%	.	.
CC(C)=CC[C@@H](O)C1=CC(=O)c2c(O)ccc(O)c2C1=O	.	.	98%	.
CCCCC1=CC2=C(OC(C)=O)C(=O)C(C)(OC(=O)C3CCCC3)C(=O)C2=CO1 (centres undefined)	-9%	-5%	-8%	.
Cc1ccc(NC(=S)N(CCCN2CCCC2)Cc2cccn2Cc2ccc(Cl)cc2)cc1Cl	6%	-1%	16%	-59%
CC(C)CN1CCC2(CC1)CCN(C(=O)c1cccn1C)CC2	0%	2%	27%	.
N/C(=N\OC(=O)c1ccc2c(c1)OCO2)c1cccc(Br)c1	-13%	13µM*	7%	-6%
COc1ccc2[nH]cc(CCNc3ncnc4ccc(-c5ccccc5OC)cc34)c2c1	.	.	-2%	.
Cc1cc(C)c2c(=O)n(CC(=O)NCCCN3CCOCC3)sc2n1	.	7.9µM*	24%[38.3 µM]	-4%[46.1 µM]
C[C@@H]1c2ccccc2Cn2cc3c(c21)C(=O)c1cccc(OP(=O)(O)OCc2ccccc2)c1C3=O	.	-3%[7.66 µM]	-4%	.
COCCOC(=O)CSc1ncccc1-c1nc2cc(C)c(C)cc2[nH]1	0%	13µM*	2%	29%
COc1c(C)c2c(c(O)c1CC=C(C)CCC(=O)OCCN1CCOCC1)C(=O)OC2	.	4%[39.9 µM]	4%	.
SMILES	ERK EGF inh	KinaseGlo FLuc	IMPase Li inh	NPSR antag
CSc1nc(O)c(/C=C2\C=Nc3ccccc32)[nH]1	-4%	6.3µM*	3%	-12%
O=c1oc2ccccc2cc1-c1nc2c(s1)CCCC2	.	11µM*	-19%[38.3 µM]	?
COc1ccc(/C=C2\SC(=O)N(CC(=O)NNC(=O)c3ccccc3O)C2=O)cc1OC	13µM*	2%	5%	-18%
CCN(CC)S(=O)(=O)c1cccc(C(=O)c2c(C)cc3ccccn23)c1	3%	-1%	14%	-11%
O=C(N/N=C/c1ccc([N+](=O)[O-])o1)C(O)c1ccccc1 (centres undefined)	1%[57.5 µM]	.	.	-21%
CC(=O)NCCc1cc2ccc(C)c(C)c2[nH]c1=O	.	-3%	-3%[38.3 µM]	-5%[46.1 µM]
COc1ccc(C2c3ccc4ccccc4c3Oc3ncn(CCCO)c(=N)c32)cc1 (centres undefined)	40µM*	.	.	?
CSc1cnn(-c2ccccc2)c(=O)c1SC	.	0%	11µM*	?
NC(=O)c1ccccc1N/C=C/C(=O)c1cccs1	-5%	?	0%	-11%
Cc1cnc(CNc2cc(-c3ccccc3CN(C)C)ncn2)cn1	.	.	7%	.
Cc1ccc2nc(-c3ccccn3)oc2c1	.	13µM*	1%[38.3 µM]	14%[46.1 µM]
COc1ccc(C(=O)Nc2ccc3c(c2)Cc2ccccc2-3)cc1	.	-1%	?	-20%[46.1 µM]
COc1cccc(/C=N/Nc2ccc(C(=O)O)cc2)c1O	-4%	8.9µM*	14%	-34%
COc1cccc2c(=S)c(CCC(C)=O)c(C)[nH]c12	3%	-2%	10µM*	9%
